This is an account of results in PubChem BioAssay (NCATS).

Inconclusive results are not listed. The source made the active and inactive calls. Calls follow the shape of the full dose curve.

This assay is described as follows: qHTS for inhibitors of Rabies Virus screened against the NCATS CANVASS Library (AID 1347402). Also: 0% is about no effect. Particulars: Rabies virus infection cell assay; series mostly up to 45.9 µM. A general note: qHTS replaces the single test concentration by a dilution series.
Take `COC1C(C)OC(OCC23C[C@@H]4[C@H](C)CC[C@H]4C4(C=O)CC2C=C(C(C)C)C34C(=O)O)[C@@H](O)[C@H]1O` (some centres undefined): the call was inactive. In the case of `CC(=O)N[C@H](C)c1nc(/C=C/C=C/C(=O)CC2CC(=O)CC[C@]2(C)O)cs1` (some centres undefined), the result was inactive. As for `COc1cc(C2OCC3C(c4ccc(O)c(OC)c4)OCC23)ccc1O` (centres undefined), the activity change, negative = inhibition was 3.04% [at 9.14 µM] (inactive). Regarding `CC(=O)c1c(C)cc2c(c1O)C(=O)c1c(O)cc(O)cc1C2=O`, the call was inactive. On to `C/C=C/c1cc(OC)c2c(c1)[C@@H](C)[C@H](c1ccc(O)c(OC)c1)O2`, for which the molecule was called inactive. `COc1cc2ccc(=O)oc2c(O)c1O[C@@H]1O[C@H](CO)[C@@H](O)[C@H](O)[C@H]1O`: the result was inactive. The same measure, in the same setting: the value for `C=C[C@]1(C)CC[C@@H]([C@H](C)C(=O)/C=C/C(C)C)O1` was “inactive”; that for `O[C@H]1c2ccccc2-c2c3c(cc4c2[C@@H]1NCC4)OCO3` was “inactive”. As for `C=C[C@@]1(C)CC[C@@H]([C@H](C)C(C)=O)O1`, the molecule was classed as inactive. For `CO[C@@H](C[C@@H](C)[C@@H](O)/C=C/C=C/CNC(=O)C(C)(C)[C@H](O)\C(C)=C/C=C\C=C\Cc1cnco1)[C@]1(O)[C@@H](C)C(=O)N(C)[C@@]12COC2=O`, the outcome was inactive. On to `COC(=O)[C@@]12Oc3cccc(O)c3C(O)=C1C(=O)C[C@H](C)[C@H]2O`, for which the result was inactive.

As to `CC[C@@H]1C[C@@]2(CC)OC(=O)[C@@]3(CC)OC(=O)[C@@H]1[C@@H]23`, the result was inactive. For the molecule `CN1CCc2cc3c(c4c2[C@H]1[C@@H](O)c1ccccc1-4)OCO3`, the result was inactive.

Take `C=C1C(=O)C[C@H]2C[C@@H]1[C@]2(C)CCC=C(C)C`: the outcome was inactive.
